Screening data from PubChem BioAssay.
KKLEB tox: cytotoxicity in KKLEB CF airway cells, primary screen, cytotoxicity control for CF NF-kB inhibitor project, cell-based, uHTS, fluorescence assay plates; activity change (cytotoxicity), % at 5 µM; KKLEB CF airway cells viability, ATPlite luminescence, overnight; stronger effect = lower value; cells stimulated with P. aeruginosa culture filtrate; 0.36% of 360,000 active;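 active = corrected activity change at or below -50% at 5 µM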
Peg3 promoter: Peg3 promoter-driven luciferase inhibitors, primary screen, cell-based, HeLa, luciferase luminescence | HeLa PEG-Prom luciferase reporter, overnight | inhibition, % at 20 µM | 1.7% of 360,000 active | AID 588405, 2011;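 active = inhibition of at least 50% at 20 µM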
HIF-2a block: HIF-2a reporter inhibitors, primary screen, luminescence, 786-0 RCC cells; 786-0 RCC cells HIF-2a reporter, luciferase luminescence, overnight; inhibition, % at 18.8 µM; 0.72% of 360,000 active;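 active = inhibition of the luminescence signal of 40% or more relative to plate controls, in a single-dose primary screen at 18.75 µM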
TWEAK-Fn14 inh: inhibitors of TWEAK-Fn14 signaling, primary screen, luciferase reporter cells, uHTS; TWEAK-stimulated Fn14 reporter cells, luciferase luminescence, 8 h; inhibition, % at 10 µM; 2% of 360,000 active; in the data active = inhibition above about 50%
TROY NFkB inh: inhibitors of TROY-driven NF-kB signaling, primary screen, Q293 LMP1-TROYcd cells, NF-kB luciferase, uHTS; 0.98% of 360,000 active; Q293 LMP1-TROYcd NF-kB luciferase reporter, 4 h; inhibition, % at 10 µM; AID 1347056, 2019;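 active = compounds whose plate-normalised and pattern-corrected inhibition of the luciferase reporter signal at the single screening dose is 50% or more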
CF NFkB block: inhibitors of PAF-induced NF-kB signaling, primary screen, cell-based, GFP fluorescence, uHTS. inhibition, % at 5 µM. KKLEB NF-kB-GFP reporter, GFP fluorescence overnight. 0.86% of 360,000 active. AID 588850, 2011;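 active = at least 50% inhibition at 5 µM, scaled per plate between neutral and stimulator controls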;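 also: PAF is a Pseudomonas aeruginosa culture filtrate used as stimulus; plate controls were PAF-stimulated DMSO wells for no effect and unstimulated DMSO wells for full effect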
* hit, by the source's call. An excerpt weighted towards active compounds, which were near 4% of everything screened.

COc1ccc(NC(=O)CS(=O)c2ccc(Cl)c(Cl)c2)cc1 (configuration not stated) was read as KKLEB tox -3, Peg3 promoter -2, HIF-2a block -7, TWEAK-Fn14 inh -16, TROY NFkB inh -4 and CF NFkB block 5.
CC(NC1=CC(=O)c2cccnc2C1=O)C(O)c1ccccc1 (configuration not stated) was read as KKLEB tox -32, Peg3 promoter 28, HIF-2a block 19, TWEAK-Fn14 inh 16, TROY NFkB inh 7 and CF NFkB block 80*.
Cc1c(S(=O)(=O)N2CCCC2)c(=O)n(C)c(=O)n1C was read as KKLEB tox 21, Peg3 promoter 6, HIF-2a block 5, TWEAK-Fn14 inh 11, TROY NFkB inh 7 and CF NFkB block -20.
`O=c1cnn(Cc2ccc(F)cc2)c2ccccc12` gave KKLEB tox -5, Peg3 promoter 3, HIF-2a block 16, TWEAK-Fn14 inh -3, TROY NFkB inh -20 and CF NFkB block 6.
Screening COc1ccccc1N1CCN(c2ncnc3c2oc2ccccc23)CC1 returned KKLEB tox -7, Peg3 promoter 57*, HIF-2a block -163, TWEAK-Fn14 inh 21, TROY NFkB inh 34 and CF NFkB block 14.
CCOC(=O)N1CCN(C(=O)/C(=C/c2ccc(OC)cc2)NC(=O)c2ccccc2)CC1 was read as KKLEB tox 2, Peg3 promoter 8, HIF-2a block 4, TWEAK-Fn14 inh 2, TROY NFkB inh 13 and CF NFkB block -15.
`Cc1ccc(-c2nn(C)c(=O)c3ccccc23)cc1CNS(C)(=O)=O` gave KKLEB tox 0, Peg3 promoter -61, HIF-2a block -4, TWEAK-Fn14 inh -34, TROY NFkB inh -65 and CF NFkB block -19.
Screening O=c1ccc(=O)n(-c2ccccc2)[nH]1 returned KKLEB tox -8, Peg3 promoter 18, HIF-2a block 9, TWEAK-Fn14 inh -32, TROY NFkB inh -10 and CF NFkB block -1.
O=C(Nc1ccc(N2CCN(Cc3ccccc3F)CC2)cc1)c1ccccc1[N+](=O)[O-] was read as KKLEB tox -2, Peg3 promoter 11, HIF-2a block 19, TWEAK-Fn14 inh 8, TROY NFkB inh 19 and CF NFkB block -13.
Screening O=C1N[C@@H](Cc2c[nH]c3ccccc23)COC(=O)[C@@H](Cc2ccc(F)cc2)CC/C=C/C[C@@H]1CC(=O)N(CCO)Cc1ccccc1 returned KKLEB tox 22, Peg3 promoter 19, HIF-2a block -23, TWEAK-Fn14 inh 55*, TROY NFkB inh 30 and CF NFkB block 7.
COc1ccc(F)cc1-c1cc(NC=O)c2ncc(-c3cc(OC)c(OC)c(OC)c3)n2c1 was read as KKLEB tox 4, Peg3 promoter 46, HIF-2a block -52, TWEAK-Fn14 inh 74*, TROY NFkB inh 47 and CF NFkB block 26.
COC(=O)c1ccc(C(=O)NN)cc1 was read as KKLEB tox 9, Peg3 promoter 5, HIF-2a block 20, TWEAK-Fn14 inh -14, TROY NFkB inh -5 and CF NFkB block 0.
`Nc1c(C(=O)Nc2ccccc2)nnn1-c1ccc2c(c1)OCCO2` gave KKLEB tox -3, Peg3 promoter -166, HIF-2a block -124, TWEAK-Fn14 inh 56*, TROY NFkB inh 32 and CF NFkB block 6.
CCCCCc1nc2sc3c(c2c(=O)n1NC(=O)c1ccc([N+](=O)[O-])cc1)CC(C)(C)OC3 was read as KKLEB tox -8, Peg3 promoter 30, HIF-2a block -13, TWEAK-Fn14 inh 70*, TROY NFkB inh 48 and CF NFkB block 45.
For CC1SC(c2cccc(Cl)c2)NC1=O (configuration not stated) the results were KKLEB tox 6, Peg3 promoter 25, HIF-2a block 2, TWEAK-Fn14 inh -8, TROY NFkB inh -18 and CF NFkB block -8.
